Values without a mark were called inactive. Calls of active or inactive are those of the source. The call rests on the fitted dose curve; in most records, active means well fitted inhibition curve with a large enough effect; inconclusive means small, poorly fitted or top-dose-only effect; inactive means no such curve, though single readings can be large or run the other way.

The nature of the assay: qHTS assay for measurement of the activity of small molecule inhibitors on Zika virus induced Caspase-3 activity in human astrocytoma cells (AID 1224859). The conditions noted are these: SNB-19 ZIKV-induced caspase-3/7, luminescence, 6 h; series mostly up to 45.7 µM; activity change, negative = inhibition: at the top concentration. An excerpt: National Center for Advancing Translational Sciences [NCATS]
Johns Hopkins University School of Medicine
Increase in the Caspase-3 activity indicates an activation of apoptosis cell death pathway caused by Zika virus infection in certain types of neuronal cells including human neural progenitor cells (hNPCs), astrocytes, and astrocytoma cell line (SNB-19). This cell-based caspase-3 activity assay measures the increased caspase-3 activity in the astrocytoma cell line (SNB-19) after a 6-hour Zika virus infection with a luminescence readout. A decrease in the luminescence signal in this assay by small molecule treatment indicates an inhibitory effect of that small molecule on the Zika virus induced caspase-3 activity that may correlate with its effect on reduction of Zika virus caused cell death.
The medium for SNB-19 cells is composed of RPMI 1640 (ATCC, Cat.# 30-2001), 10% fetal bovine serum (FBS) (GE healthcare Life Sciences, Cat.# SH30071.03), and 1% Pen/Strep (Gibco, Cat.# 15140-122). A Caspase-Glo 3/7 assay kit (catalog number G8092; Promega, Madison, WI) was used to detect caspase-3 activity induced by Zika virus infection in human cells. The reagent mixture was reconstituted as described in the protocol from the manufacturer. Polystyrene tissue culture treated and PDL coated white plates were obtained from Greiner Bio-One (Monroe, NC). Cells were seeded in 384- or 1536-well assay plates and cultured at 37 C with 5% CO2 for 16 to 20 hours. The typical cell seeding density in the 1536-well plate assay is 250 cells/well in 3ul medium for SNB-19 cells in tissue culture treated plates. Compounds were added to cells and incubated for one hour before addition of ZIKV solution to cells (2 FFU/cell). After incubation at 37 C with 5% CO2 for 6 hours, the reagent mixture of Caspase-Glo 3/7 assay kit was added to each well, followed by incubation at room temperature for 30 minutes. The luminescence intensity of the assay plates was measured using a ViewLux plate reader (PerkinElmer). Data were normalized by using the cell-containing wells without ZIKV as a negative control (0% induction of caspase 3/7 activity) and wells containing ZIKV infected cells (Caspase-3 activity induced) as a positive control (100% induction of caspase 3 activity). The percentage inhibitions of the increased Caspase-3 activity by small molecule inhibitors were then calculated.
`Cc1cc(OCCCc2c(C(=O)O)n(Cc3cccnc3)c3c(-c4c(COc5ccc(N6CCN([S+](C)(=O)[O-])CC6)cc5)nn(C)c4C)cccc23)cc(C)c1Cl`: the “activity change, negative = inhibition” value was 258%.

Take `c1cc(-c2sc(-c3ccncc3)c(-c3ccncc3)c2-c2ccncc2)ccn1`: the “activity change, negative = inhibition” value was 17.7%.

On to `O=C(O)C=Cc1ccc(O)c(O)c1`, for which the “activity change, negative = inhibition” value is -12.3%.

As for `O=C(O)CCc1nc(-c2ccccc2)c(-c2ccccc2)o1`, the Potency entry was “inactive”.

Regarding `C=CCc1ccc(O)c(-c2ccc(O)c(CC=C)c2)c1`, the “activity change, negative = inhibition” value is 126%.

As for `CC(C)C(C)C=CC(C)C1CCC2C3=CC=C4CC(O)CCC4(C)C3CCC21C` (stereo not given), the “activity change, negative = inhibition” value was -11.2%.

As to `Cn1cc(C=C2C(=O)Nc3cccnc32)c2ccccc21`, the “activity change, negative = inhibition” value is -7.02%.

On to `COc1cc2ncnc(-n3nc(-c4ccccn4)nc3N)c2cc1OC`, for which the “activity change, negative = inhibition” value was 23.4%.

In the case of `CNC(=O)c1ccc2cc(C3(O)CCn4cncc43)ccc2c1` (stereo not given), the “activity change, negative = inhibition” value is 15%.

On to `O=C(Nc1ccccc1Br)N[C@@H]1CCN(c2ccc(C(F)(F)F)cn2)C1`, for which the “activity change, negative = inhibition” value was 29.6%.

`CN(C)C1CCN(C(=O)c2ccc(NC(=O)Nc3nc(N4CCOCC4)nc(N4CCOCC4)n3)cc2)CC1`: the “activity change, negative = inhibition” value is 92.7%.

In the case of `C[C@]12CC[C@@H]3c4ccc(O)cc4CC[C@H]3[C@H]1C[C@@H](O)[C@H]2O`, the “activity change, negative = inhibition” value is 19.4%.

With `N#Cc1ccc(NC(=O)Nc2ccccc2Br)c2n[nH]nc12`, the “activity change, negative = inhibition” value is -0.437%.

As to `CC(C)(C)c1cc(C(=O)O)c(NC(=O)Nc2ccc3[nH]ncc3c2)s1`, the “activity change, negative = inhibition” value is -7.18%.

Take `Cc1c[nH]c(C=C2C(=O)Nc3ccccc32)c1CCC(=O)O`: the “activity change, negative = inhibition” value is 51%.

Turning to `Cc1ccccc1C(C(=O)NC1CCCCC1)N(C(=O)Cn1ccnc1C)c1cccc(F)c1` (stereo not given), the “activity change, negative = inhibition” value is -4.25%.

For the molecule `CC[C@]1(O)C[C@@H]2CN(CCc3c([nH]c4ccccc34)[C@@](C(=O)OC)(c3cc4c(cc3OC)N(C)[C@H]3[C@@](O)(C(=O)OC)[C@H](OC(C)=O)[C@]5(CC)C=CCN6CC[C@]43[C@@H]65)C2)C1`, the Potency result was “inactive”.

With `CC(C)n1nc(-c2ccc3oc(N)nc3c2)c2c(N)ncnc21`, the “activity change, negative = inhibition” value was 119%.

As for `CC(=Cc1ccccc1)C=C1SC(=S)N(CC(=O)O)C1=O`, the “activity change, negative = inhibition” value is 13.9%.

Turning to `Cc1cnc(C(=O)O)c[n+]1[O-]`, the “activity change, negative = inhibition” value is 1.52%.

Take `CC=CC(=O)N(CC)c1ccccc1C`: the “activity change, negative = inhibition” value is 11.6%.

For `C=C1C(=O)OC2C=C(C)CCC=C(C)CCC12` (stereo not given), the “activity change, negative = inhibition” value was 38.1%.

As to `CC(C)[C@H](CO)Nc1nc(Nc2ccc(C(=O)O)c(Cl)c2)c2ncn(C(C)C)c2n1`, the “activity change, negative = inhibition” value is 52.9%.

With `COC[C@@H](c1ccc(C(F)(F)F)cc1)N1CCN(C2(C)CCN(C(=O)c3c(C)ncnc3C)CC2)C[C@H]1C`, the “activity change, negative = inhibition” value is -6.86%.

As to `COc1ccccc1N1CCN(CCCNc2cc(=O)n(C)c(=O)n2C)CC1`, the Potency result was “inactive”.

Consider `COc1cc(N2CCC(N3CCN(C)CC3)CC2)ccc1Nc1ncc(Cl)c(Nc2ccccc2S(=O)(=O)C(C)C)n1`, for which the “activity change, negative = inhibition” value is 96.9%.

For `CO[C@H]1C=CO[C@@]2(C)Oc3c(C)c(O)c4c(O)c(c5c(c4c3C2=O)NC2(CCN(CC(C)C)CC2)N=5)=NC(=O)C(C)=CC=C[C@H](C)[C@H](O)[C@@H](C)[C@@H](O)[C@@H](C)[C@H](OC(C)=O)[C@H]1C`, the “activity change, negative = inhibition” value was 16.3%.

On to `CCOc1ccc(Nc2nc(-c3c(C)nc4ccccn34)cs2)cc1`, for which the “activity change, negative = inhibition” value was 32.9%.

Turning to `CCOC(CN1C(=O)[C@](CC(=O)Nc2ccc(C)cc2)(NC(=O)Nc2ccc(C)cc2)c2ccccc21)OCC`, the “activity change, negative = inhibition” value is 42.3%.

As to `NC(=O)c1cccc(-c2cc(Nc3ccc(OC(F)(F)F)cc3)ncn2)c1`, the “activity change, negative = inhibition” value is -2.71%.

As for `Cc1ccc([C@@H]2O[C@H](CO)[C@@H](O)[C@H](O)[C@@H]2O)cc1Cc1ccc(-c2ccc(F)cc2)s1`, the “activity change, negative = inhibition” value is 8.69%.

Take `CO[C@H]1C[C@@H]2CC[C@@H](C)[C@@](O)(O2)C(=O)C(=O)N2CCCC[C@@H]2C(=O)O[C@H]([C@@H](C)C[C@@H]2CC[C@H](O)[C@H](OC)C2)CC(=O)[C@H](C)C=C(C)[C@@H](O)[C@@H](OC)C(=O)[C@H](C)C[C@H](C)C=CC=CC=C1C`: the “activity change, negative = inhibition” value is 18.9%.

For the molecule `CCN(CC)CCNC(=O)c1ccc(N)cc1`, the Potency result is “inactive”.

With `CCN1CCC[C@H]1CNC(=O)c1cc(S(N)(=O)=O)ccc1OC`, the Potency result was “inactive”.

As to `Clc1ccc(C(c2ccc(Cl)cc2)n2cc[n+](CC(OCc3ccc(Cl)cc3Cl)c3ccc(Cl)cc3Cl)c2)cc1` (stereo not given), the “activity change, negative = inhibition” value is 1.87%.

As for `C[C@@H](O)[C@H]1C(=O)N2C(C(=O)O)=C(S[C@@H]3CN[C@H](C(=O)N(C)C)C3)[C@H](C)[C@H]12`, the Potency result was “inactive”.

Turning to `CCN(CC)C(=O)c1ccc(O)c(OC)c1`, the Potency result was “inactive”.

In the case of `COc1ccc(-c2oc3c(CC=C(C)C)c(OC4O[C@H](CO)[C@@H](O)[C@H](O)[C@@H]4O)cc(O)c3c(=O)c2OC2O[C@@H](C)[C@H](O)[C@@H](O)[C@@H]2O)cc1` (stereo not given in full), the “activity change, negative = inhibition” value was 28.2%.

`Cc1ccn(-c2ccc(-c3ncco3)cc2)c(=O)c1-c1ccc2nc(N)ncc2c1`: the “activity change, negative = inhibition” value is -8.62%.

On to `COc1cc(NC(=O)c2ccc(-c3ccc(Cl)cc3)o2)cc(OC)c1`, for which the “activity change, negative = inhibition” value is -11.3%.

The values above are taken from PubChem BioAssay (NCATS).
